Results published in PubChem BioAssay AID1159580 (chemical genetic matrix, 2015).
Out of some 5,500 compounds screened, about 2,000 (36%) were called active. Roughly 18% stayed inconclusive and do not appear here. Cut-off read from the data, not from the text of the source: active = normalized growth mostly below about 0.91 (no sharp cut-off); inconclusive = no clear call, values can overlap the other calls; inactive = mostly above about 0.92. This is one part of the list.

Assay: chemical genetic growth profiling, strain panel (AID 1159580);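 note: tested at 20 µM; growth read once vehicle control cultures reached saturation at 30 °C; 1 = growth at the plate median or of vehicle wells; lower values mean less growth of the strain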
Settings: S. cerevisiae deletion strains, growth OD
[1] = locus YAL040C, strain CLN3, stronger effect = lower value
[2] = locus YCL061C, strain MRC1 (second series), stronger effect = lower value
[3] = locus YDR363W, strain ESC2, stronger effect = lower value
[4] = locus YER002W, strain NOP16, stronger effect = lower value
[5] = locus YGR078C, strain PAC10, stronger effect = lower value
[6] = locus YJR075W, strain HOC1, stronger effect = lower value
[7] = locus YMR307W, strain GAS1, stronger effect = lower value
[8] = locus YNL175C, strain NOP13, stronger effect = lower value
[9] = locus YNL197C, strain WHI3, stronger effect = lower value
[10] = locus YNL224C, strain SQS1, stronger effect = lower value
[11] = locus YOR083W, strain WHI5 (second series), stronger effect = lower value
[12] = locus YPL055C, strain LGE1, stronger effect = lower value
[13] = locus YPL241C, strain CIN2, stronger effect = lower value
[14] = locus YAL013W, strain DEP1, stronger effect = lower value

Measured: normalized growth

CC(C)(C)c1onc(OCP(=O)(O)O)c1CC(N)C(=O)O (stereo not drawn)
inactive: [1] 1 | [2] 0.997 | [3] 1.02 | [4] 0.996 | [5] 1.01 | [6] 1 | [7] 1.03 | locus YNL128W, strain TEP1, stronger effect = lower value 1.03 | [8] 0.999 | [9] 1.01 | [10] 1.01 | [11] 1.06 | [12] 1 | [13] 0.999

O=C(O)C1=CCCN(CCON=C(c2ccccc2)c2ccccc2)C1
inactive: [14] 1 | [1] 1.04 | [2] 1 | locus YDR150W, strain NUM1, stronger effect = lower value 1 | [3] 0.976 | [4] 0.97 | [5] 0.993 | [6] 1 | locus YMR263W, strain SAP30, stronger effect = lower value 1 | [8] 0.987 | [9] 0.981 | [10] 0.993 | [11] 0.987 | [12] 1 | [13] 1

COc1ccc(CCNC[C@@H](O)c2ccc(O)cc2)cc1OC
inactive: [14] 1.01 | [1] 0.995 | [2] 0.993 | [3] 1.02 | [4] 1.01 | [7] 0.944 | locus YNL153C, strain GIM3, stronger effect = lower value 0.999 | [8] 0.992 | [9] 0.981 | [10] 0.989 | [11] 0.986

CNCC(O)c1cccc(O)c1 (stereo not drawn)
inactive: [14] 0.992 | [1] 0.974 | [2] 0.988 | [3] 0.99 | [4] 1.01 | locus YGR229C, strain SMI1, stronger effect = lower value 1.01 | [7] 0.968 | [8] 1.01 | [9] 0.998 | [10] 1 | locus YNL322C, strain KRE1, stronger effect = lower value 0.976 | [11] 1.02 | [12] 0.984
